This note sets out measurements from PubChem BioAssay.

Experiment [1] deals with Botulinum neurotoxin type F light chain protease (Clostridium botulinum). The experiment in a line: Clostridium botulinum type F light chain protease inhibitors, microsphere substrate cleavage, validation (AID 588459). To be noted: multiplex microsphere protease substrate cleavage assay, flow cytometry; at 10 µM; stronger effect = higher value. (In general: In flow cytometry, cells or beads pass a laser one at a time.)

Experiment [2] addresses Botulinum neurotoxin type A (Clostridium botulinum) (UniProt P0DPI0). Briefly: BoNT/A light chain protease inhibitors, biochemical, multiplex microsphere flow cytometry, validation set (AID 588460). The conditions noted are these: at 10 µM, stronger effect = higher value.
Experiment [3] in a line: reduced mouse 2C T cell binding to pMHC/ICAM-1 vesicles – MLPCN validation set, flow cytometry, LFA-1/ICAM-1 modulator project, pilot screen (AID 2523;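 active = response below a set limit, under 55% cells CD8-positive and vesicle-bound, and CD8 cells' 90th-percentile brightness under 279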;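 as to vesicle binding response: mean PE anti-B7-1 fluorescence of CD8+ cells relative to row control; 100% = QL9-loaded vesicles with DMSO vehicle in the same plate row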). To be noted: 2C mouse CD8+ T cells, at 7 µM, stronger effect = lower value; double positive events: measured here: CD8+/vesicle+ event percentage.
Experiment [4] deals with Integrin beta-1 (Homo sapiens) + Integrin alpha-4 (Homo sapiens) (UniProt P13612+P05556). Briefly: alpha4beta1 integrin LIBS antibody binding reduction – U937 cells, HUTS-21 mAb, flow cytometry, validation set, VLA-4 allosteric modulator project, pilot screen (AID 2674;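 active = inhibition above 50%, about 3 SD of the validation set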;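 also: antibody binding induced by the VLA-4 ligand LDV present at three times its Kd; 0% = LDV ligand with antibody and no compound and 100% = antibody without LDV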). The conditions noted are these: HUTS-21 LIBS mAb binding, at 6.7 µM, stronger effect = higher value.
Experiment [5] can be described thus: calorie-restriction mimetic ROS inhibitors, yeast – validation compound set, pilot screen (AID 2706;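 active = superoxide response below 65% of plate, a cut near 3 SD across the whole screen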;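 also: yeast exposed to compound for one week at 30 degrees C before staining; 100% = mean of all compound wells on the same plate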). To be noted: S. cerevisiae aging, superoxide DHE fluorescence; at 10 µM; stronger effect = lower value.
The target of experiment [6] is Beta-adrenergic receptor kinase 1 (Homo sapiens) (UniProt P25098). Briefly: GRK2 binders displacing RNA aptamer, biochemical, validation, human GRK2, bead flow cytometry (AID 488806;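 active = aptamer binding inhibition above 30%, about 3 SD of noise from non-fluorescent compounds; inactive = inhibition at or below 30%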). To be noted: bead-bound GRK2, FAM-aptamer displacement, at 10 µM, stronger effect = higher value.
Beta-adrenergic receptor kinase 1 (Homo sapiens), sequence (P25098 whole entry, looked up): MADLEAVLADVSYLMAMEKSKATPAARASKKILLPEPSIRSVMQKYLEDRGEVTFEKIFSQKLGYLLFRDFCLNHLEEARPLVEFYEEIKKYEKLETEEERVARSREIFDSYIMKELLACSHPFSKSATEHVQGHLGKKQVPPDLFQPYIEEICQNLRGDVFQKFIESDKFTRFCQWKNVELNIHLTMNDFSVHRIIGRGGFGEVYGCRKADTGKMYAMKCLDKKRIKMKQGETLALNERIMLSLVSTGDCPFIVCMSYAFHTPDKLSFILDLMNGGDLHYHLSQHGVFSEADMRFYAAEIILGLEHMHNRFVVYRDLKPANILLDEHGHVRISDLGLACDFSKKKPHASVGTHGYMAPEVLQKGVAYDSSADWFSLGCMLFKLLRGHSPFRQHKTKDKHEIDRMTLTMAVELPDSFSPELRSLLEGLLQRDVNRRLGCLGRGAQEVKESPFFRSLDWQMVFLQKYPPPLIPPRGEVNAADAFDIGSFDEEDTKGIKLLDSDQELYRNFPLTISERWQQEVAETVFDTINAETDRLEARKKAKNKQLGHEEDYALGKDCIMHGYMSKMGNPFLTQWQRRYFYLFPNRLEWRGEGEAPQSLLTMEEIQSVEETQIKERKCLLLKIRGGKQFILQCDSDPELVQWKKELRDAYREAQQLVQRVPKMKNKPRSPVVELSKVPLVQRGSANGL
In experiment [7] the target is Beta-2 adrenergic receptor (Homo sapiens) (UniProt P07550). Briefly: agonist-induced loss of surface beta2AR – cell-based, FAP fluorogen, flow cytometry, validation set, pilot screen (AID 504459;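 active = percent response above 42, roughly 3 SD of non-fluorescent test compounds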;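 also: agonist-driven loss of surface beta2AR via internalization measured by FAP dye flow cytometry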). The conditions noted are these: Am2.2-beta2AR cells, at 10 µM, stronger effect = higher value.
Beta-2 adrenergic receptor (Homo sapiens), sequence (P07550 whole entry, looked up): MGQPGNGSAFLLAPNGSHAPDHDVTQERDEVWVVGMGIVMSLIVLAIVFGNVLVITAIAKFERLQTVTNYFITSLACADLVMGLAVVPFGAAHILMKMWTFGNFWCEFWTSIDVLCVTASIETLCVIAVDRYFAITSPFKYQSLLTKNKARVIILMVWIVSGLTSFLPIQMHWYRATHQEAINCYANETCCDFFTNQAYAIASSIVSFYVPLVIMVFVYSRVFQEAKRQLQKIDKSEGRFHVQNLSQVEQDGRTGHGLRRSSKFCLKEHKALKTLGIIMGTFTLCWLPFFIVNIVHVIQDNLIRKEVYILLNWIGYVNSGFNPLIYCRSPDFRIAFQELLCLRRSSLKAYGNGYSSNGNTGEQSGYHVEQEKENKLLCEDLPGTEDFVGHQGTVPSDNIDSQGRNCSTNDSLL
The target in experiment [8] is AP-2 complex subunit beta (Homo sapiens) (UniProt P63010). Briefly: beta-arrestin/AP2 interaction blockers – biochemical, validation set, GST-AP2 beads, flow cytometry, pilot screen (AID 504541;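 active = inhibition above 54%, about 3 SD of non-fluorescent compounds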;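 also: AP2 carries R879A mutation and is captured from E. coli lysate; bead-bound FITC arrestin peptide fluorescence measuring arrestin peptide binding to AP2; 0% = DMSO wells and 100% = excess unlabeled arrestin peptide control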). The conditions noted are these: FITC arrestin peptide, at 10 µM, stronger effect = higher value.
AP-2 complex subunit beta (Homo sapiens), sequence (P63010 whole entry, looked up, one chain of several): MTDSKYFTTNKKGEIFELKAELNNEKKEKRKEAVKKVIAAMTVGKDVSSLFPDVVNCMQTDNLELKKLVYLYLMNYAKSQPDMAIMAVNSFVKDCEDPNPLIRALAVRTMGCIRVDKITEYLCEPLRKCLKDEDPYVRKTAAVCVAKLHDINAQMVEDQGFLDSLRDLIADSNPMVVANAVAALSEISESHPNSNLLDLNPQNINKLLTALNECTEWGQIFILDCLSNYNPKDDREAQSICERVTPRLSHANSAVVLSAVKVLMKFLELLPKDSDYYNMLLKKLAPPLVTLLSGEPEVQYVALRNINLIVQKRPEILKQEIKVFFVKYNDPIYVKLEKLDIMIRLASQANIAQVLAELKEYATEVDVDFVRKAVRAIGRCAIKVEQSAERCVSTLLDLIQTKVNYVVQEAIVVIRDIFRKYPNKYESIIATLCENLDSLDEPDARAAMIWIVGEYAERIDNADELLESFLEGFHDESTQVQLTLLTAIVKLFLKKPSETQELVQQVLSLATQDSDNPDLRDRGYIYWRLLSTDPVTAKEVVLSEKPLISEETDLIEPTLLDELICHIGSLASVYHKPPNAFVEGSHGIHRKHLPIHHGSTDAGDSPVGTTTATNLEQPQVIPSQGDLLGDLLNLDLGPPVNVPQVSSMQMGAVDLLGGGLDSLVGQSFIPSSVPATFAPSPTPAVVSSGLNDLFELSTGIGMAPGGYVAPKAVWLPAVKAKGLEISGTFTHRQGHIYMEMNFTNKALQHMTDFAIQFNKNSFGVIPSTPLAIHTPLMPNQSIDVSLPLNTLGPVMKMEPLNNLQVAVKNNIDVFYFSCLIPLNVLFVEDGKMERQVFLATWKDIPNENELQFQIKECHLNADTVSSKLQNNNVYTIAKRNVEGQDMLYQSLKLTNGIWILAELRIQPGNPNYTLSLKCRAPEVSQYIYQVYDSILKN
A short description of experiment [9]: cytosolic pH regulators acting via V-ATPase – S. cerevisiae, pHLuorin, HTS validation (AID 504600; in the data active = response above about 15%;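 also: plate controls were DMSO for no effect and reference compound for full effect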). To be noted: V-ATPase proton transport, at 10 µM, stronger effect = higher value.
The test system of experiment [10] is anti-desmoglein-3 scFv antibody binding to human DSG3. Briefly: blockers of pathogenic pemphigus antibody–desmoglein-3 binding – biochemical, validation compound set, bead-based, flow cytometry, pilot screen (AID 588368;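 active = binding below the plate cutoff, the plate median minus 3 SD, with a reading above zero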;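 also: signal is the median channel fluorescence of bead-bound GFP antibody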). To be noted: Protein G beads, DSG3-Fc, scFv-GFP binding, at 10 µM, stronger effect = lower value.
Experiment [11] addresses Lethal factor (Bacillus anthracis) (UniProt P15917). The experiment in a line: Bacillus anthracis lethal factor inhibition, microsphere flow cytometry protease assay, validation at 10 µM (AID 588461). To be noted: multiplex microsphere protease cleavage assay, stronger effect = higher value.
The nature of experiment [12]: Nile Red efflux blockade in pump-expressing yeast – validation compound set, multiplex, phenotypic, pilot screen (AID 588506;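 active = efflux inhibition above 0.42, the validation set average plus 4 SD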;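 also: Nile Red retained in cells so higher fluorescence means more efflux inhibition; 0 = negative control wells and 1 = enniatin B 25 µM full block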). To be noted: S. cerevisiae pump-expressing triplex, Nile Red efflux flow cytometry; at 10 µM; stronger effect = higher value.
Experiment [13] has as its target ATP-binding cassette sub-family B member 6 (Homo sapiens) (UniProt Q9NP58). The experiment in a line: blockers of ABCB6-driven porphyrin uptake – K562-ABCB6 cells, flow cytometry, validation set, pilot screen (AID 588550;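 active = inhibition above the screen-wide mean plus 3 SD, about 51%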;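 also: 0% = DMSO wells and 100% = benzethonium chloride 70 µM positive control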). The conditions noted are these: K562-ABCB6 porphyrin accumulation, 1 h, at 10 µM, stronger effect = higher value.
Experiment [14] is described as follows: AML differentiation inducers, ER-HoxA9 marrow cells – cell-based, GFP/MAC1 double positive, flow cytometry, validation set, primary screen (AID 588685;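 active = differentiation response of at least 50%, scaled between solvent and reference control, from cells with both markers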;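 also: compound exposure lasts four days before antibody staining and flow analysis; 0% = DMSO wells and 100% = 5 µM fulvestrant positive control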). The conditions noted are these: stronger effect = higher value.
Experiment [15] in a line: hit retest on RPL19A-GFP reporter strain – cell-based, S. cerevisiae, flow cytometry, cherry picks, mother/daughter gates, confirmation (AID 2270;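 active = GFP response below 50% of the DMSO control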). The conditions noted are these: 3 h, at 10 µM, stronger effect = lower value, 100 = same GFP as DMSO wells.
The nature of experiment [16]: yeast TOR pathway reporter LAP4-GFP change – cell-based, cherry picks, flow cytometry, mother/daughter gates, confirmation (AID 2271;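 active = GFP response above 150% of the DMSO control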;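 also: ratio of sample to DMSO plate mean so 100% equals DMSO level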). The conditions noted are these: S. cerevisiae LAP4-GFP strain, 3 h, at 10 µM, stronger effect = higher value.
Experiment [17] in a line: TOR pathway reporter MEP2-GFP, retest of hits – S. cerevisiae, flow cytometry GFP, cherry picks, confirmation (AID 2272;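 active = GFP response above 150% of the DMSO control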;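 also: ratio of well signal to plate DMSO mean so 100% equals DMSO level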). The conditions noted are these: S. cerevisiae MEP2-GFP strain, 3 h, at 10 µM, stronger effect = higher value.
Experiment [18] is described as follows: yeast AGP1-GFP fluorescence change, single-dose – cell-based, flow cytometry, S. cerevisiae, cherry picks, confirmation (AID 2273;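 active = GFP response above 150% of the DMSO level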;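 also: median GFP channel fluorescence over the whole cell population gate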). The conditions noted are these: S. cerevisiae AGP1-GFP strain, 3 h, at 10 µM.
Experiment [19] is described as follows: TOR pathway CIT2 reporter hit retest – S. cerevisiae, GFP fusion, cherry picks, mother/daughter gates, confirmation (AID 2274;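 active = GFP response above 150% of the DMSO level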). To be noted: S. cerevisiae CIT2-GFP strain, flow cytometry, 3 h, at 10 µM, stronger effect = higher value.
The mark [20] stands for this setting: measured here: daughter cell gate.
Setting [21] is: measured here: mother cell gate.

The source made the active and inactive calls. Unless noted, no rule for the calls is given here.

Botulinum neurotoxin type A (Clostridium botulinum), sequence (P0DPI0 whole entry, looked up): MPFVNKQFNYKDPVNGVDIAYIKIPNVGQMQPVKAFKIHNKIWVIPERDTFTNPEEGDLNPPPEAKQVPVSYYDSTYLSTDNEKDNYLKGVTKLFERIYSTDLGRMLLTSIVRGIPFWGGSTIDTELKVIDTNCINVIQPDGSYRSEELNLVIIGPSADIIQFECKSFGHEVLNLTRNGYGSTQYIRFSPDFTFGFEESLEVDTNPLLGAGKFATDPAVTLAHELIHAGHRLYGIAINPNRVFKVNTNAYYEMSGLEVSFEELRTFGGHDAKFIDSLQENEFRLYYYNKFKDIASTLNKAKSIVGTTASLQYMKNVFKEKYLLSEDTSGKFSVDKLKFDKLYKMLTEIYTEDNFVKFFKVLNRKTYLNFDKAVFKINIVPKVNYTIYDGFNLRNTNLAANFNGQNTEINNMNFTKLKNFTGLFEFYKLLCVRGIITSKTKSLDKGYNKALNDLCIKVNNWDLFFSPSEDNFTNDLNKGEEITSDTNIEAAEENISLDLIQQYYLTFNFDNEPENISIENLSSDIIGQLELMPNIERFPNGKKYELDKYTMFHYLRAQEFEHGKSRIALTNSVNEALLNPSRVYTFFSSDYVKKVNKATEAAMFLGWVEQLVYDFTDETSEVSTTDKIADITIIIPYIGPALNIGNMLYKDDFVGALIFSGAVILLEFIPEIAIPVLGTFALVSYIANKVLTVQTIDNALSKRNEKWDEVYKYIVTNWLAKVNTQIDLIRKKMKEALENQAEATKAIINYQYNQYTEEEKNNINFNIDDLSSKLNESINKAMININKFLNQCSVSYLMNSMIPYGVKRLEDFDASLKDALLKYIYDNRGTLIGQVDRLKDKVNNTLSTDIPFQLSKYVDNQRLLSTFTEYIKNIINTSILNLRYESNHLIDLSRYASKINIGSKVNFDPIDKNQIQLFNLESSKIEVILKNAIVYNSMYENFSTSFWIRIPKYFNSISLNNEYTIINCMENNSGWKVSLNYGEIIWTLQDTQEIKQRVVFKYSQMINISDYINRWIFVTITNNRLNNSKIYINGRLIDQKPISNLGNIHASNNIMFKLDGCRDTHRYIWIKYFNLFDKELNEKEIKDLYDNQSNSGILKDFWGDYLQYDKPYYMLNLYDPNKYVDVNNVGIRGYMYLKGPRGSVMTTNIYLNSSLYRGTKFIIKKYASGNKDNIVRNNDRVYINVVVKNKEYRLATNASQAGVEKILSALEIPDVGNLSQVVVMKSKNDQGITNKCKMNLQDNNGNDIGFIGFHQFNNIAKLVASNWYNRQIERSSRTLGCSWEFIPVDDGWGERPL
Lethal factor (Bacillus anthracis), sequence (P15917 whole entry, looked up): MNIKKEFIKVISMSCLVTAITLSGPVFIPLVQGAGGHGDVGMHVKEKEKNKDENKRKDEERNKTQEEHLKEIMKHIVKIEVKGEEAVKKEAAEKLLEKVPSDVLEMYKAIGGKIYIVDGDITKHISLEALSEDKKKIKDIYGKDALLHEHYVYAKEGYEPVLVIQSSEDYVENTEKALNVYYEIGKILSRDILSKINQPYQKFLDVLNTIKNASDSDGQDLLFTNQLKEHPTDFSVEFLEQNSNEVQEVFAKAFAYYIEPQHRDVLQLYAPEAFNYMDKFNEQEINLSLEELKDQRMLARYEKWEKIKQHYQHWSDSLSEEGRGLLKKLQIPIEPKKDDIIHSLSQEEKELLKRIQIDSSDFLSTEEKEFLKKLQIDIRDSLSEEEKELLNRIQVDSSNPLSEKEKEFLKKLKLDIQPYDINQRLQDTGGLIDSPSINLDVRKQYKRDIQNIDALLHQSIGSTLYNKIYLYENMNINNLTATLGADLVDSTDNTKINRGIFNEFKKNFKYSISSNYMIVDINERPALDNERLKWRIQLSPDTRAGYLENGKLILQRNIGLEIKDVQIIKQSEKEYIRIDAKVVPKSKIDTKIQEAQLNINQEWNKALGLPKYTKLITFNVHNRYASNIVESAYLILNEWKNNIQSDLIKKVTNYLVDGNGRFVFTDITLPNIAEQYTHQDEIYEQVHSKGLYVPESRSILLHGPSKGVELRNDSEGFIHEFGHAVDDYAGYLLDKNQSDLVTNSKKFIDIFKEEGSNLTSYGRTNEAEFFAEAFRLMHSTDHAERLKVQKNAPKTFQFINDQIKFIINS
ATP-binding cassette sub-family B member 6 (Homo sapiens), sequence (Q9NP58 whole entry, looked up): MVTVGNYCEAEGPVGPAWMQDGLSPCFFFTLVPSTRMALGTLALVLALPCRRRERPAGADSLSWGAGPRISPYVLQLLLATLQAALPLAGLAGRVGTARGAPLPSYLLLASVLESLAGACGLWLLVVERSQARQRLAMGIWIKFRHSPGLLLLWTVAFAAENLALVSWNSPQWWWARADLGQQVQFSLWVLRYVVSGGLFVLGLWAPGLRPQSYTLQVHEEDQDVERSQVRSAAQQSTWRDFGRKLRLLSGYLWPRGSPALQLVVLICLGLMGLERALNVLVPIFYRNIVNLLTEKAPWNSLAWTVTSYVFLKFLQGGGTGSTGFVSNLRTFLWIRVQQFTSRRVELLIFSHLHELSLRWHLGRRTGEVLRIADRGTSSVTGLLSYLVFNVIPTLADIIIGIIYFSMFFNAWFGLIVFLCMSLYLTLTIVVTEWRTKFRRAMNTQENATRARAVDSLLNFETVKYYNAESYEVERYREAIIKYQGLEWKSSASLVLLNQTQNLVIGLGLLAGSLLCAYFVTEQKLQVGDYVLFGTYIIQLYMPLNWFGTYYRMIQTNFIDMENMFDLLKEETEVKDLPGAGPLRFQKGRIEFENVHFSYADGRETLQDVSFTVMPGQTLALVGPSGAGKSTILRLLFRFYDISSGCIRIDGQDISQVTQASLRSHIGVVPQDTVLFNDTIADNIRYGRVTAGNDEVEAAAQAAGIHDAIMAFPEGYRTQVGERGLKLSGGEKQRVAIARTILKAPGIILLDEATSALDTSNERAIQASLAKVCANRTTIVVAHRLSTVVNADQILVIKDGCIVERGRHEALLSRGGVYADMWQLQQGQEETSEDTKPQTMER

`CC(=O)OCC(=O)[C@@]12OC(C)(C)O[C@@H]1C[C@H]1[C@@H]3C[C@H](F)C4=CC(=O)C=C[C@]4(C)[C@@]3(F)[C@@H](O)C[C@@]12C`: the inhibition was -3.5% (inactive) in [1] and -1.4% (inactive) in experiment [2].

Take `CC(=O)Nc1cc([As](=O)(O)O)ccc1O`: the double positive events in [3] is 62.8%. In addition, the vesicle binding response in experiment [3] is 170% (inactive). Also, the inhibition was 0.59% (inactive) in [4]; -6.36% (inactive) in experiment [8]; 1% (inactive) in [1]; -1.3% (inactive) in experiment [2]; 5.5% (inactive) in [11]; 6% (inactive) in experiment [13]. The superoxide response (% of plate) in experiment [5] is 92.8% (inactive). Further, the aptamer binding inhibition in experiment [6] is 0% (inactive). Besides, the values for the response in [7] and in experiment [9] were -23.7% (inactive) and 1.26% (inactive), respectively. Besides, the binding (% of control) in experiment [10] was 101% (inactive). Further, the efflux inhibition (fraction of control) in experiment [12] was 0 (inactive). For the same compound, the differentiation response in [14] is -0.06% (inactive).

Compound `NCC(O)c1ccc(O)cc1` (stereo unspecified) had a double positive events in experiment [3] of 66.5%. Further, the vesicle binding response in [3] was 150% (inactive). Besides, the inhibition in [4] was -2.27% (inactive); in experiment [8], -8.51% (inactive); in experiment [1] it was 1.9% (inactive); in experiment [2] it was 1% (inactive); in experiment [11], 6% (inactive); in experiment [13], 8% (inactive). Besides, the superoxide response (% of plate) in experiment [5] was 94.8% (inactive). For the same compound, in experiment [6], the aptamer binding inhibition is 2% (inactive). In addition, the response in experiment [7] is 8.68% (inactive); in [9], 2.02% (inactive). Further, the binding (% of control) in experiment [10] was 103% (inactive). Further, in experiment [12], the efflux inhibition (fraction of control) was -0.35 (inactive). Besides, the differentiation response in experiment [14] was 2.46% (inactive).

With `CN1C(=O)C(=Cc2ccc(Sc3ccccc3)o2)C(=O)N(C)C1=S`, the GFP response vs DMSO was 98.2% (inactive) in experiment [15], 94.4% in experiment [15] (setting [20]), 91.3% in experiment [15] (setting [21]) and 106% (inactive) in experiment [17]. For the same compound, the values for the GFP response relative to DMSO in experiment [16], in experiment [16] (measured here: daughter cell gate response) and in experiment [16] (measured here: mother cell gate response) were 126% (inactive), 114% and 130%, respectively. The GFP response, % of DMSO is 99.3% (inactive) in experiment [18], 99.3% (inactive) in experiment [19], 117% in experiment [19] (setting [20]) and 84% in experiment [19] (setting [21]).

`CS(=O)(=O)Nc1ccc([N+](=O)[O-])cc1Oc1ccccc1`: the inhibition in experiment [1] was 0% (inactive); in [2], -0.9% (inactive).

Turning to `CNC[C@H](O)c1cccc(O)c1`, the inhibition in experiment [1] is 1.5% (inactive); in experiment [2], 2.2% (inactive).

`Cc1c2ccncc2c(C)c2c1[nH]c1ccccc12` returned a double positive events in experiment [3] of 61%. The vesicle binding response in experiment [3] was 710% (inactive). The superoxide response (% of plate) in experiment [5] was 84.9% (inactive). Further, in experiment [6], the aptamer binding inhibition is -5% (inactive). For the same compound, the response in experiment [7] was -323% (inactive); in experiment [9] it was -2.57% (inactive). Besides, the inhibition is 5.87% (inactive) in [8], 2.4% (inactive) in experiment [1], 2.8% (inactive) in experiment [2] and 2% (inactive) in experiment [11]. For the same compound, the binding (% of control) in experiment [10] is 180% (inactive). Moreover, the efflux inhibition (fraction of control) in [12] is 0.3 (inactive). The differentiation response in [14] was 18% (inactive).

For the compound `CN1CCN2c3ccccc3Cc3ccccc3C2C1` (stereo unspecified), the inhibition in [1] is 0.3% (inactive); in [2] it was 0.5% (inactive).

For the compound `CN1[C@@H]2CC[C@H]1CC(OC(=O)C1C=Nc3ccccc31)C2` (stereo partly specified), the double positive events in [3] worked out at 52.3%. The vesicle binding response in [3] is 136% (inactive). Also, the inhibition was 20.3% (inactive) in [4]; -15.4% (inactive) in experiment [8]; 1.4% (inactive) in experiment [1]; -0.6% (inactive) in experiment [2]; 4.3% (inactive) in experiment [11]; 7% (inactive) in experiment [13]. The superoxide response (% of plate) in experiment [5] is 111% (inactive). For the same compound, in experiment [6], the aptamer binding inhibition was 0% (inactive). Besides, the response in experiment [9] was -15% (inactive). Moreover, in [10], the binding (% of control) was 93.3% (inactive). In [12], the efflux inhibition (fraction of control) is -0.2 (inactive). In addition, the differentiation response in experiment [14] is -3.43% (inactive).

In general, inhibition refers to the relative decrease from the control value, in per cent.
